Screens as filed in PubChem BioAssay.
BCR signal inh: inhibitors of chronic active B-cell receptor signaling; actives 0.05% (n = 340,000); Potency, µM (series often up to 46.1 µM), most hits filed as inhibitors; ABC-DLBCL IkBa-CBG/CBR reporter, luminescence ratio, 4 h; active = well fitted inhibition curve with a large enough effect in the signal ratio, with a control signal flat, not every such curve was filed as active; inconclusive = small, poorly fitted or top-dose-only effect, or effect the other way, or a change in a side signal; the % refers to the signal ratio
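Compounds up to 46 uM were incubated four hours with TMD8 cells whose green CBG68 luciferase is fused to IkappaBalpha; red CBR luminescence normalised the signal, and concentration-effect curves were fitted to fusion, red and ratio data.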
TDP1 cell CPT: growth inhibition of DT40 Tdp1-/-;hTDP1 cells with camptothecin (screen for TDP1 inhibitors) | chicken DT40 Tdp1-/-;hTDP1 cells + 20 nM CPT, ATP luminescence, 48 h | actives 12% (n = 420,000) | AID 686979 | Potency, µM (highest dose often 46.2 µM), hits mostly inhibitors; note: nearly all actives have a fitted effect of over 55% in size
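Chicken DT40 Tdp1-/- cells complemented with human TDP1, 400 cells/well, exposed to compounds plus 20 nM camptothecin for at least 48 h at 37 C; viability read as ATP content by CellTiter-Glo luminescence.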
SW480 rereplic: DNA re-replication induction in SW480 cells; actives 1.8% (n = 340,000); SW480 DNA re-replication, Hoechst DNA content imaging, 48 h; AID 624297; Potency, µM (titrated, usually from 46.1 µM), hits mostly activators; note: nearly all actives have a fitted effect of over 55% in size
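Treated cells incubate 48 hr (37 C, 5% CO2), are stained 40 min with Hoechst, and nuclear fluorescence is enumerated; a rise in nuclei with high DNA signal marks re-replication.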
IL1B secr inh: inhibitors of inflammasome signaling (IL-1 beta secretion); actives 4.7% (n = 360,000); activity change, % at 57.5 µM; THP-1 LPS/ATP IL-1B secretion, AlphaLISA, 16 h; stronger effect = lower value; in the data active = activity change below about -50%; inconclusive = mostly about -30% to -49%
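THP-1 cells pretreated 1 hr with compounds (up to 57.5 uM final), then stimulated with LPS (250 ng/mL final) plus ATP (1.25 mM final); secreted IL-1B measured by AlphaLISA after 16 hr, decreased signal indicating inhibition.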
MCF10A rereplic: inducers of DNA re-replication in MCF 10A breast cells; MCF 10A DNA re-replication, Hoechst nuclear intensity, 48 h; Potency, µM (top dose mostly 46.1 µM), hits mostly activators; actives 2.9% (n = 350,000); note: nearly all actives have a fitted effect of over 50% in size
DT40 TDP1 no CPT: qHTS for Inhibitors of human tyrosyl-DNA phosphodiesterase 1 (TDP1): qHTS in cells in absence of CPT; Potency, µM (titrated, usually from 46.2 µM), usual class: inhibitors; DT40 Tdp1-/- hTDP1 cells, no CPT, ATP luminescence, 48 h; AID 686978, 2013; actives 15% (n = 420,000); note: nearly all actives have a fitted effect of over 55% in size
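Growth of hTDP1-complemented DT40 Tdp1-knockout cells is measured by ATP luminescence after at least 48 hr compound exposure at 37 °C, with DMSO substituting for the 20 nM CPT used in the parallel screen.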
A number is an active result; . = inactive; ? = inconclusive; / = not tested or not shown; ! = a repeat was not active; [ ] = dose if it differs, or a comment. Sampled rows, rich in hits. Any-hit rate of the full collection: about 19%. Unless noted, calls come from the whole dose curve; as a rule, active = well fitted curve in the direction sought with a large enough effect; inconclusive = small, poorly fitted or top-dose-only effect, or another doubt; inactive = no such curve, though single readings can be large; an effect the other way counts as inactive or inconclusive.

SMILES	BCR signal inh	TDP1 cell CPT	SW480 rereplic	IL1B secr inh	MCF10A rereplic	DT40 TDP1 no CPT
O=C(Cc1ccc(N2CCNC2=O)cc1)N1CCCC(Nc2ccc(F)c(F)c2)C1 (configuration not stated)	.	2.3µM	5.8µM	.	?	3.7µM
O=C(c1cc(-c2ccccc2)nc2ccccc12)N1CCN(c2ccccc2O)CC1	?	16.4µM	.	.	.	18.4µM
CCc1ccc(S(=O)(=O)Nc2ccncc2)cc1	.	.	.	.	.	.
NS(=O)(=O)c1ccc2nc(NC(=O)Nc3ccc(F)cc3)sc2c1	?	.	.	?	.	?
O=C(Nc1cccc(O)c1)c1noc2c1CCc1ccccc1-2	?	16µM!	.	-83	.	?
Cc1cc(=O)[nH]c(SCCOc2ccc(OC(C)C)cc2)n1	.	.	.	.	.	?
CCOc1ccc(S(=O)(=O)N(CC(=O)N2CCc3ccccc32)Cc2ccco2)cc1	.	18µM	.	.	.	?
Nc1ccc(N2CCN(c3cccc(Cl)c3)CC2)cc1	.	13µM	.	?	.	15µM
CCOC(=O)N1CCN(Cc2nc(N)nc(Nc3ccc(OC)cc3)n2)CC1	?	.	.	.	.	.
COC(=O)c1sc(N)c(C(=O)OC)c1COC(=O)[C@@H](NS(=O)(=O)c1cccc(Cl)c1)C(C)C	.	?	.	?	?	18µM
CC(=O)c1c(N)c(C#N)c(C)n1-c1ccc(Br)cc1	?	.	.	.	.	?
CC(C)C[C@H]1CNC(=S)N1C[C@H]1CCCN1C[C@H](CC(C)C)N1C[C@H](CC(C)C)N(CCc2ccccc2)C1=S	/	?	/	.	/	26µM
C/C(CC(=O)Nc1ccc(Cl)cc1Cl)=N\NC(N)=S	.	.	?	.	?	.
c1cncc(CNc2ncnc3ccc(-c4ccco4)cc23)c1	.	/	/	/	/	/
CC1=C(C(=O)OC2CCCC2)C(c2coc3ccccc3c2=O)C2=C(CCCC2=O)N1 (configuration not stated)	.	.	.	.	.	0.41µM
Cc1ccc(N2CC(C(=O)NCCC3=CCCCC3)CC2=O)cc1 (configuration not stated)	.	.	.	.	.	.
CCCCCCCCCCCCCCC(F)C(=O)O (configuration not stated)	/	.[4.12 µM]	/	/	/	.[4.12 µM]
O=S(=O)(c1ccc(Cl)cc1)c1cnc2ccccc2n1	?	.	?	-99	?	.
COc1ccccc1-c1ccc2c(c1)C(C)(Cc1cc(Cl)ccc1C(F)(F)F)C(=O)N2 (configuration not stated)	/	?	/	.	/	?
O=C(Nc1ccc(F)cc1)C1CCCN(S(=O)(=O)c2cccc3cccnc23)C1 (configuration not stated)	.	?	.	.	.	?
COC(=O)C1(C)NC(c2cccc(C)c2)C2C(=O)N(c3ccccc3)C(=O)C21 (configuration not stated)	/	.	/	.	/	.
C(=N\Nc1nc(Nc2ccccc2)nc(Nc2ccccc2)n1)/c1cccnc1	?	16µM	.	.	?	10µM
COC(=O)/C(=C(O)\C=C\c1ccccc1[N+](=O)[O-])c1nc2ccccc2[nH]1	?	12µM	.	?	.	15µM
CCC(C)(C)NC(=O)C(c1ccc(OC)cc1)N(C(=O)CCC(=O)Nc1cc(C)on1)c1ccc2c(c1)OCO2 (configuration not stated)	.	?	.	.	.	?
CC1(C(=O)NS(=O)(=O)C2CC2)CCCN(C(=O)c2cccnc2Oc2ccccc2)C1 (configuration not stated)	/	?	/	.	/	1µM
CCOc1ccccc1C(=O)N/N=C/c1cccc2cccnc12	?	?	?	.	.	?
Clc1ccc(Cl)c(OCCCCN2CCNCC2)c1	?	5.8µM	.	-74	.	?
